# Measurements taken from PubChem BioAssay AID2690 (NMMLSC, 2010).
# About 590 (0.18%) of roughly 330,000 compounds were called active. The sample holds actives, similar compounds and a random draw of the others, so the mix is not that of the screen. A number with no mark means an inactive call.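 How the source made its calls: active means superoxide response under a set limit, about three screen SD below normal (cut at about 65% in these data); inactive means the rest.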
# Experiment: yeast aging ROS inhibitors as calorie-restriction mimetics – HTS, primary screen (AID 2690);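 further: yeast aged for seven days with compound at 30 °C before DHE staining; 100% = average MFI of all compound-treated wells on the plate with controls excluded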
# Conditions: S. cerevisiae aged cells, superoxide DHE fluorescence; at 10 µM; stronger effect = lower value
row,Compound,superoxide response (% of plate mean)
1,C/C(N)=C(/C#N)C(=O)COC(=O)C1=NN(c2ccccc2)C(=O)CC1,82.1%
2,Cn1c(Nc2ccccc2)cc(=O)n(C)c1=O,33.4% (active)
3,COC(=O)CNC(=O)c1ccc(OC2CCN(C(=O)C3CC3)CC2)cc1,64% (active)
4,O=C(CSc1nnnn1C1CCCC1)Nc1ccc2c(c1)OCCO2,98.8%
5,COC(=O)c1ccc(NC(=O)CSc2nncc3ccc(OC)c(OC)c23)cc1,119%
6,O=C(OC1CCCCC1=O)c1cccc(S(=O)(=O)NCc2ccccc2)c1 (stereo not drawn),91.2%
7,CC(C)(C)C(=O)NC1CC2CCCC(C1)N2C(=O)Nc1ccccc1F (stereo not drawn),103%
8,CCCCCCn1cc(C(=O)O)c(=O)c2cc(F)c(N3CCCCC3)cc21,91.2%
9,CCCCc1cc(=O)oc2c(C)c(OCC(=O)N3CCC(C(N)=O)CC3)ccc12,81.2%
10,Cc1ccc(-c2nn(C(C)(C)C)c3ncnc(N)c23)cc1,55.4% (active)
11,O=C1NC(=Nc2ccc(Cl)cc2)SC1Cc1cccc(Cl)c1Cl (stereo not drawn),121%
12,COc1cc(CO)ccc1OCC(=O)Nc1cccc2ccccc12,99.9%
13,COc1ccc(CNC(=O)Cc2ccc(-c3ccccc3)cc2)cc1OC,98.2%
14,Cc1cc(OCc2cc(C(=O)NCc3cc(C(C)C)no3)no2)cc(C)c1Cl,111%
15,C/C(CC(=O)NC(C)(C)C)=N\NC(=O)c1ccco1,92.3%
16,Cc1ccc(-c2nc(CSCC(=O)NC3CCN(Cc4ccccc4)CC3)c(C)o2)cc1,58.7% (active)
17,O=C(Nc1ccccc1N1CCCC1)c1ccc2ccccc2c1,59% (active)
18,COCCN(C(=O)CCC(=O)Nc1nccs1)C(C(=O)NC(C)(C)C)c1ccc(Cl)cc1 (stereo not drawn),87.1%
19,Cc1ccc(NC(=O)CSCC(=O)N2CCOCC2)cc1,98.5%
20,COc1ccc(-c2nc(CS(=O)CC(=O)N3CCc4ccccc4C3)c(C)o2)cc1 (stereo not drawn),92.3%
21,COc1ccc(-c2nonc2NC(=O)c2oc3ccc(F)cc3c2C)cc1OC,80.1%
22,COc1cccc(NC(=O)NCCN2CCCCC2)c1,34.4% (active)

row,Compound,superoxide response (% of plate mean)
1,CCOc1ccccc1NC(=O)C1CCCN(C(=O)Nc2ccccc2)C1 (stereo not drawn),92.4%
2,COc1ccccc1C(=O)Nc1ccnn1C1CCN(Cc2cnn(C)c2)CC1,92%
3,COc1cc(-c2nnn(CC(=O)NCc3ccccc3)n2)cc(OC)c1OC,65.3% (active)
4,CCCC(C(=O)NCc1ccco1)N(C(=O)CNS(=O)(=O)c1ccccc1)C1CCCC1 (stereo not drawn),101%
5,CCc1ccc(-c2nc(SCC(=O)NC3CCCC3)n[nH]2)cc1,109%
6,CC[C@]12c3[nH]c4cc(CCC(=O)N(C)C)ccc4c3CCN1C(=O)[C@@H](CC(=O)NCC13CC4CC(CC(C4)C1)C3)C[C@@H]2C(=O)N1CCN(C(=O)C2CC2)CC1,120%
7,CC(C(=O)N=Nc1c(O)n(C)c2ccc(Br)cc12)n1cnc2ccccc2c1=O (stereo not drawn),89.3%
8,COc1ccc(C2=Nc3cc(C)ccc3OC2)cc1,99.1%
9,COC(=O)c1ccc(NC(=S)Nc2cccc(C)n2)cc1,105%
10,C=CCn1c(SCc2ccccc2)nc2c1c(=O)[nH]c(=O)n2C,102%
11,O=S(=O)(NCCCCCCNS(=O)(=O)c1c(F)cccc1F)c1ccc2c(c1)OCCO2,104%
12,CC(=O)c1ccc(N2CCN(S(=O)(=O)c3ccc4c(c3)CC(=O)N4C)CC2)cc1,97.6%
13,COc1ccc(CCNC(=O)c2ccccc2-c2ccccc2C(=O)O)cc1OC,57.2% (active)
14,CN(C)C(=O)c1coc2nc3ccccc3nc12,90.3%
15,Cc1nn(CC(=O)Nc2ccc(F)cc2)c(=O)c2ccccc12,98.5%
16,Cc1cc2oc(=O)cc(-c3ccccc3)c2c(C)c1-c1ccc(OC(F)(F)F)cc1,94.1%
17,Cc1nc([N+](=O)[O-])cn1CC(=O)Nc1ccc(Cl)cc1,104%
18,CCOC(=O)NNC(=O)c1ccc(Cl)cc1,96.8%
19,O=C(Nc1ccccc1C(=O)N1CCCCCC1)c1ccccc1Cl,106%
20,CN=C(Nc1cccc(S(=O)(=O)N2CCOCC2)c1)c1ccccc1,96.6%
21,Cc1ccc(C(=O)OCC(=O)NC(=O)Cc2ccccc2)c(O)c1,110%
